Laboratory results published in PubChem BioAssay (NCI).
Where “and” joins values, the source holds several entries; their conditions need not be identical. Identical values can stand only once. This is part of a sample that, as a whole, favours compounds with a hit. Of some 79,000 tested, about 15% had one in any assay. Cut-off read from the data, not from the text of the source: active = growth inhibition above about 70%; inactive = the rest.

Tests used:
[1] = NCI Yeast Anticancer Drug Screen. Data for the rad50 strain (AID 155);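 note: 0% = growth of vehicle-only cultures of the same strain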; conditions: S. cerevisiae rad50 strain growth inhibition, active compounds read high; at 50.0 µM unless noted
How it was run: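 Genetically altered yeast (DNA repair pathway); compound treatment; growth inhibition vs vehicle ctrl.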

[2] = NCI Yeast Anticancer Drug Screen. Data for the mec2-1 strain (AID 157); conditions: S. cerevisiae mec2-1 strain, active compounds read high; at 50.0 µM unless noted
How it was run: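 Vehicle-treated cultures served as reference for growth inhibition of compound-exposed mec2-1 yeast.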

[3] = NCI Yeast Anticancer Drug Screen. Data for the sgs1 mgt1 strain (AID 161);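 note: 0% = growth of cultures given vehicle only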; conditions: S. cerevisiae sgs1 mgt1 strain, active compounds read high; at 50.0 µM unless noted
How it was run: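 Mutant yeast exposed to compound; growth scored against vehicle-only wells.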

[4] = NCI Yeast Anticancer Drug Screen. Data for the cln2 rad14 strain (AID 165);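 note: 0% = growth equal to vehicle treated cultures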; conditions: S. cerevisiae cln2 rad14 strain, active compounds read high; at 50.0 µM unless noted
How it was run: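 Each compound was tested on cln2 rad14 yeast. Inhibition of growth was calculated against vehicle-exposed controls.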

[5] = NCI Yeast Anticancer Drug Screen. Data for the bub3 strain (AID 167); conditions: S. cerevisiae bub3 mutant strain, active compounds read high; at 50.0 µM unless noted
How it was run: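 Yeast carrying a defined mutation is treated with each compound, and growth is compared with that of vehicle-exposed cells to give inhibition.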

[6] = NCI Yeast Anticancer Drug Screen. Data for the mlh1 rad18 strain (AID 175); conditions: S. cerevisiae mlh1 rad18 strain growth inhibition, active compounds read high; at 50.0 µM unless noted
How it was run: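 Vehicle-treated cultures served as the reference for growth inhibition in a yeast strain carrying DNA damage repair alterations exposed to each compound.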

Measured: growth inhibition

CCOC(=O)C(c1ccc2c(c1)OCO2)C1(NC(=O)c2ccccc2)C(=O)C(C(=O)OC)C(=O)C1C(=O)OC (centres undefined)
inactive: [1] 16.5% | [2] 6.15% | [3] -6.7% | [4] 10% | [5] 1.4% | [6] 10.9%

O=C(O)Cc1ccc(C(=O)O)cc1
inactive: [1] 21.2% | [2] -1.25% | [3] 5.8% | [4] -13.4% | [5] 13.2% | [6] 32.8%

NC(=O)c1ccc(-c2csc(=S)[nH]2)s1
inactive: [1] -1.9% | [2] -9.7% | [3] -15.5% | [4] -13.1% | [5] -19.1% | [6] -5.35%

COc1ccc2cc1Oc1ccc(cc1)C[C@H]1c3cc(c(OC)cc3CCN1C)Oc1c(OC)c(OC)cc3c1[C@H](C2)N(C)CC3
inactive: [1] 27.1% and 23.9% | [2] 12.3% and -23.1% | [3] -15.9% and 5.7% | [4] -26.3% and 4.5% | [5] -6.4% and 19.7% | [6] -31.4% and -38.9%

c1cc2c(cc1C1=NNC(c3ccc4c(c3)OCO4)=NN1)OCO2
inactive: [1] -13.3% | [2] 10.2% | [3] -7.45% | [4] 1.4% | [5] -4.95% | [6] -3.05%

Cc1ccnc(NCCCNc2nccc(C)n2)n1
inactive: [1] 22.6% | [2] -1.4% | [3] 14.1% | [4] 36.8% | [5] 5.2% | [6] 22.3%

O=C(O)CC(C(=O)O)C(Cc1ccccc1)c1ccccc1 (centres undefined)
inactive: [1] -10.2% and 22.4% | [2] -4.25% and 10.9% | [3] 0.35% and 10.1% | [4] -0.05% and 5.95% | [5] -1.6% and 10.1% | [6] -3.15% and -6.55%

N#Cc1ccc(CC(=O)c2ccccc2)cc1
inactive: [1] -6.05% | [2] 12.8% | [3] 0.45% | [4] -27.4% | [5] -0.75% | [6] 3.15%

CC(=O)OC(CCC1CO1)OC(C)=O (centres undefined)
inactive: [1] 0.65% | [2] 11.6% | [3] -0.2% | [4] -7.65% | [5] 15.2% | [6] -0.1%

Nc1nc2cc3nc(N)c(N)nc3cc2nc1N
inactive: [1] -6.4% | [2] 14.7% | [3] 13.1% | [4] 34.9% | [5] 13.2% | [6] 15.1%

O.O.O=S(=O)(O)C(F)(F)F.[NH2-].[NH2-].[NH2-].[NH2-].[Ru+3]
inactive: [1] -17.8% | [2] 1.8% | [3] -27% | [4] -16.9% | [5] -27.4% | [6] -11.6%

CCOP(=O)(OCC)C(C)(CC)N/C(=N/C(NC(C)=O)(C(F)(F)F)C(F)(F)F)NC1=NC(C(F)(F)F)(C(F)(F)F)N=C(C(F)(F)F)O1 (centres undefined)
inactive: [1] 1.65% | [2] 4.65% | [3] -26.8% | [4] 5.3% | [5] -3.1% | [6] -34.1%

CC(C)(O)CCO
inactive: [1] -38.4% | [2] -40.4% | [3] -17.4% | [4] -10.7% | [5] -25.9% | [6] -33.1%

N#CCNC(=O)Cc1ccccc1
inactive: [1] 10.2% | [2] -10.2% | [3] -10.2% | [4] -12.4% | [5] -30.3% | [6] -4.7%

Clc1cc(NCc2ccco2)ncn1
inactive: [1] -21.8% | [2] -6.3% | [3] -19.5% | [4] -3.9% | [5] 0.85% | [6] -11.2%

CC1CCC(C(=O)O)(C(Br)C(=O)O)CC1 (centres undefined)
inactive: [1] -14.5% | [2] -12.7% | [3] -12.8% | [4] -27.9% | [5] -20.8% | [6] -3.3%

CSCCCCC(N)C(=O)O (centres undefined)
inactive: [1] 0.05% | [2] 3% | [3] -0.9% | [4] -14% | [5] 12.4% | [6] -3.85%

C1=C(N2CCCC2)C(=[N+]2CCCC2)C(N2CCCC2)=C1
inactive: [1] 3.65% | [2] -2.45% | [3] 5.55% | [4] -7.25% | [5] 1.5% | [6] 9.15%

CC1CCC2(OC1)OC1CC3C4CCC5CC(O)CCC5(C)C4C(O)CC3(C)C1C2C (centres undefined)
inactive: [1] 42.5% | [2] 5.65% | [3] 43% | [4] 36.8% | [5] 52.1% | [6] 24.1%

Cc1ccccc1OC(=O)Oc1ccccc1C
inactive: [1] 8.7% | [2] -2.6% | [3] 4.8% | [4] 1% | [5] 21.1% | [6] 21.9%

Cc1ccc(C(=O)/C=C/c2cccc3ccccc23)cc1
inactive: [1] 16.1% | [2] 3.65% | [3] 21.5% | [4] 4.25% | [5] 9.95% | [6] 3.95%

COc1ccc2[nH]c3c(=O)[nH]ncc3c2c1
inactive: [1] -1.9% | [2] -0.95% | [3] -7.5% | [4] -3.05% | [5] 9.8% | [6] 9.05%

O=C(c1ccccc1)c1ccc2c(c1)N=C(c1ccc(Cl)c(Cl)c1)CC(c1ccc3ccccc3c1)N2 (centres undefined)
inactive: [1] 22.2% | [2] 15.4% | [3] -7% | [4] -33.5% | [5] -3.6% | [6] 16.6%

Cc1ccc(OCc2ccc([N+](=O)[O-])cc2)cc1
inactive: [1] 1.8% | [2] -12.2% | [3] -12.6% | [4] 13.9% | [5] -16.4% | [6] -16.8%

CCOc1c(N=Nc2ccc(Cl)cc2Cl)c(C)nn1C(=S)SC
inactive: [1] 41.4% | [2] 16.1% | [3] 25.9% | [4] 15.5% | [5] -0.45% | [6] 19.6%

CC(=O)CCC(C)C1CCC2C3CCC4CCCCC4(C)C3CCC12C (centres undefined)
inactive: [1] 7.4% | [2] -3.05% | [3] -7.75% | [4] 13.8% | [5] -2.15% | [6] -1.8%

C[N+]1(Cc2csc(-c3ccc(Cl)cc3)n2)CCOCC1
inactive: [1] 3.15% | [2] -25.6% | [3] 10.5% | [4] 9.35% | [5] 0.7% | [6] 4.2%

CCCN(CCC)CC(O)c1ccc(Cl)c2ccccc12 (centres undefined)
inactive: [1] 1.85% | [2] -30.1% | [3] 21.1% | [4] -35.3% | [5] -17.9% | [6] -9.55%

O=Cc1ccc(C=O)o1
inactive: [1] 4.25% | [2] -1.8% | [3] 28.9% | [4] 6.3% | [5] -11.7% | [6] 14.2%

CC(=O)c1cccc(NC(=O)Oc2cc(=O)oc3ccccc23)c1
inactive: [1] 5.75% | [2] 19.3% | [3] 12.4% | [4] -4.6% | [5] 38.2% | [6] 29.5%

CCOc1c(N=Nc2cccc(Cl)c2)c(C)nn1C(N)=S
inactive: [1] 20.4% | [2] 3.35% | [3] 9.65% | [4] -25.1% | [5] -15.5% | [6] 19.4%

CC1OC(Cl)CC(NC(=O)C(F)(F)F)C1OC(=O)C(F)(F)F (centres undefined)
inactive: [1] -0.55% | [2] -1.7% | [3] -5.55% | [4] -17.8% | [5] 14.2% | [6] 13.9%

Cc1ccc(Cl)c(NC(=O)Nc2ccccc2Cl)c1
inactive: [1] -3.7% | [2] 3.65% | [3] -7.2% | [4] -15.2% | [5] -2.5% | [6] 20.4%

COC(=O)C(CCSC)NC(=O)C1CSC(C)(C)N1C=O (centres undefined)
inactive: [1] 0.65% | [2] 0.2% | [3] 39.2% | [4] -1.85% | [5] 44.5% | [6] -1.85%

Cc1c2noc1CCCCCCCCCCC2
inactive: [1] 18.9% | [2] 20% | [3] 3.6% | [4] -4.15% | [5] -13.7% | [6] 17.9%

CCn1nc(C)c2c1C(=O)NC(C)C(=O)N2 (centres undefined)
inactive: [1] -22.6% | [2] -33% | [3] -13.5% | [4] 16.4% | [5] -22.9% | [6] -22.4%

CCC(C(=O)O)C(=O)O.[NH2-].[NH2-].[Pt+2]
inactive: [1] 11.8% | [2] -6.6% | [3] -11.1% | [4] 14.1% | [5] -9.55% | [6] 2.4%

O=NC1C(Br)C2CC1C1C(Br)C(Br)CC21 (centres undefined)
inactive: [1] 4.45% | [2] 5.95% | [3] 13.3% | [4] 0.15% | [5] -1.2% | [6] 6.7%

O=C(Cc1nc2ccccc2s1)C(=O)Nc1cccc(C(F)(F)F)c1
inactive: [1] -4.95% | [2] 8.75% | [3] -10.7% | [4] 7.95% | [5] 6.1% | [6] -6%
